From PubChem
Pf growth 96h: P. falciparum growth inhibition at 96 hour, primary screen for plastid delayed-death inhibitors. P. falciparum luciferase reporter growth, 96 h. actives 6.9% (n = 320,000). Potency, µM (top dose mostly 28.7 µM), for the others: at the highest dose activity change, negative = inhibition, usual class: inhibitors; also: potency is read from the fitted curve at half-maximal effect
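Readout is luminescence from an integrated firefly luciferase in P. falciparum. Red cells, 2% hematocrit and 0.05% parasitemia final, were cultured with compound through two parasite generations (96 hours) at 37 C, 5% CO2.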
HCV inhibitor: HCV inhibition; Huh7.5.1 HCVcc-Cre infection, luciferase reporter, 44 h; Potency, µM (series often up to 41.8 µM), for the others: top-dose activity change, negative = inhibition, usual class: inhibitors; actives 3.4% (n = 340,000); also: potency is read from the fitted curve at half-maximal effect
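Antiviral activity was scored by luciferase reporter output from cells infected with HCVcc-Cre (~0.5 moi) in presence of compound, 44 h infection period, cells seeded 1,000/well 4 h prior.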
Pf growth 48h: P. falciparum growth inhibition at 48 hours (one generation). Potency, µM (top dose mostly 28.7 µM), for the others: at the highest dose activity change, negative = inhibition, actives largely listed as inhibitors. actives 5.9% (n = 310,000). P. falciparum luciferase growth in erythrocytes, 48 h; also: potency is read from the fitted curve at half-maximal effect
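Firefly luciferase activity from engineered P. falciparum reports growth; inhibitors lower the luminescent signal. Cultures contained 2% hematocrit erythrocytes at 0.1% final parasitemia.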
MARV entry inh: inhibitors of Marburg virus binding or cell entry; Marburg virus pseudotyped entry inhibition, cell reporter; Potency, µM (top dose mostly 37.8 µM), for the others: top-dose activity change, negative = inhibition, usual class: inhibitors; actives 1.8% (n = 300,000); calls by dose curve; tested in HEK293 cells; also: potency is read from the fitted curve at half-maximal effect
LASV entry inh: inhibitors of Lassa virus binding or cell entry. Lassa virus pseudotype entry inhibition, cell reporter. Potency, µM (series often up to 37.9 µM), for the others: top-dose activity change, negative = inhibition, hits mostly inhibitors. actives 1.2% (n = 300,000). AID 540256; calls by dose curve; tested in HEK293 cells; also: potency is read from the fitted curve at half-maximal effect; nearly all actives have a fitted effect of over 50% in size
HCMV antiviral: blocks human cytomegalovirus replication. HFF cells, HCMV-luciferase reporter, 72 h; active compounds read low. activity change, negative = inhibition, % at 57.5 µM. AID 1259415. actives 4.5% (n = 410,000); in the data active = activity change below about -60%; inconclusive = no clear call, values can overlap the other calls; inactive = above about -39%
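Cell-based, HFFs, 1000 cells/well, 16 h 37C; cpds in DMSO + HCMV-luc, MOI 1 PFU/cell; 72 h 37C; OneGlo luminescence after 5 min RT; norm. to buffer vs Salinomycin 10uM.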
Active calls of the source: *; ? = inconclusive; . = no result shown; [ ] = dose if it differs, or a comment. Rows were chosen to be rich in hits. Some 14% of all compounds tested hit in one or more screens of this group. Unless noted, calls follow the shape of the dose curve; as a rule, active = well fitted inhibition curve with a large enough effect; inconclusive = small, poorly fitted or top-dose-only effect, or another doubt; inactive = no such curve, though single readings can be large or run the other way. % is scaled to controls: 0 for no effect and ±100 for the full control effect.

SMILES	Pf growth 96h	HCV inhibitor	Pf growth 48h	MARV entry inh	LASV entry inh	HCMV antiviral
Cc1ccc(NC(=O)Cn2c(-c3nonc3N)nc3ccccc32)cc1Cl	.	.	.	?	?	69.9
COc1ccc(OC)c(NC(=O)c2ccc(-c3nc(CSc4ccccc4)c(C)o3)cc2)c1	.	.	.	.	2.9%[46.1 µM]	-15.5
FC(F)(F)c1ccccc1CN1CCN(C2CCCCCC2)CC1	-29.4%	-11.2%	-28.3%	8.2µM*	?	?
CCCNC(=O)C1Cc2cc(S(=O)(=O)N3CCCCCC3)ccc2N1C(C)=O (stereo not drawn)	.	.	.	.	-14.2%[46.1 µM]	0.3
CCCC(=O)N(Cc1cc(=O)[nH]c2ccccc12)c1cccc(C)c1	8.28µM*	7.4%	11.7µM*	25.5%	-5.2%	-5.8
COc1cccc(-c2csc(N3CCN(C(=O)Nc4ccccc4Cl)CC3)n2)c1	16.9%	-22.2%	0.1%	.	.	-18.9
COc1cc(CNCC(O)c2ccccc2)ccc1OCc1ccc(Cl)nc1 (stereo not drawn)	3.7µM*	?	.	?	6.6%	-25.3
O=C(NCCc1csc(-c2ccc(Cl)cc2)n1)c1cccs1	.	.	.	.	-24.4%[46.1 µM]	?
COc1ccccc1N(C)S(=O)(=O)c1ccc(Cl)c(C(=O)OCc2c(C)noc2C)c1	?	0.0%	?	?	11.2µM*	-30.9
CN(C)Cc1csc(NC(=O)Nc2ccccc2Oc2ccccc2)n1	.	.	.	.	.	-74.8*
Cc1ccc(CNC(=S)Nc2ccc(NS(=O)(=O)c3ccc(C)cc3)cc2)cc1	10.4µM*	-23.8%	-21.2%	?	?	-4.2
CCOc1ccc(NC(=O)CN(C)C(=O)c2cc(-c3ccncc3)nc3ccccc23)cc1OCC	?	?	?	?	-4.5%[46.1 µM]	12.5
NC(COCc1ccccc1)c1csc(Nc2cc(NCCCO)ncn2)n1 (stereo not drawn)	.	.	.	.	.	-38.8
C/C(=N\NC(=O)c1nnn(-c2nonc2N)c1-c1ccc2c(c1)OCO2)c1cccs1	11.7µM*	18.6%	?	-11.0%[46.1 µM]	17.8%[46.1 µM]	?
Cc1ccc(CN2CCCN(Cc3ccccc3C)S2(=O)=O)cc1	44.0%	3.3%	38.5%	4.8%[46.1 µM]	-1.2%[46.1 µM]	-36.3
CCOC(=O)c1nnn2c1nc(SCC(C)=O)c1ccccc12	?	-2.1%	61.4%	6.9%	0.0%	5.4
CC1=NN(c2ccccc2)C(=O)/C1=C\c1cc(C)n(C)c1C	9.28µM*	3.4%	?	1.4%	9.9%	45.3
CC(=O)OCc1c(-c2ccccc2)c2cc([N+](=O)[O-])ccc2n1C	-17.2%	12.6µM*	6.4%	-28.0%[46.1 µM]	19.0%[46.1 µM]	-77.2*
CC(=O)Nc1ccc(C(=O)N2CCCCC2c2cc(C(=O)Nc3ccccc3Cl)no2)cc1 (stereo not drawn)	.	.	.	.	.	-27.1
COc1ccc(Cl)cc1/C=C/c1ccc2cccc(O)c2n1	7.1%	?	.	.	.	?
COc1ccc(/C(N)=N/OC(=O)c2ccc3c(c2)OCO3)cc1OC	?	8.91µM*	?	?	?	169.4
CCCc1nnc2c(N(C)S(=O)(=O)c3ccc(C)cc3)nc3ccccc3n12	13.1µM*	11.2%	?	-3.0%	-0.1%	-69.4*
COC(=O)[C@@]1(Cc2ccc(F)cc2)[C@H]2c3cc(C(=O)N4CCCC4)n(Cc4ccc(C(F)(F)F)nc4)c3C[C@H]2CN1C(=O)c1ccccc1	2.08µM*	?	?	?	?	5.1
C[C@]12c3[nH]c4ccccc4c3CCN1C(=O)C(CC(=O)NCCc1ccccn1)C[C@@H]2C(=O)N1CCOCC1 (stereo partly drawn)	.	-7.3%	.	.	.	18.9
Cc1ccc(C(C(=O)NC2CCCC2)N(C(=O)CCC(=O)Nc2cc(C)on2)c2ccccc2)cc1 (stereo not drawn)	-1.6%	9.3%	-13.5%	?	4.6%	18.0
SMILES	Pf growth 96h	HCV inhibitor	Pf growth 48h	MARV entry inh	LASV entry inh	HCMV antiviral
Cc1ccccc1-c1cc2nc(Oc3cccc(F)c3)n(C)c(=O)c2s1	.	.	.	.	.	-22.3
Cn1c(SCC(=O)NCc2ccccc2)nnc1-c1ccc(NC(=O)CCc2ccccc2)cc1	.	-14.1%	?	?	7.8%	-16.2
CC(C)Cn1cc(C(=O)N2CCN(c3ccccn3)CC2)c2c3ccccc3n(C)c2c1=O	9.28µM*	?	7.38µM*	16.4µM*	6.51µM*	10.4
Cc1ccc([C@H]2C[C@]34CN(Cc5ccccc5)S(=O)(=O)[C@H]3C[C@H]2O4)cc1	.	.	.	.	.	-88.4*
CCNCCC(CCC(C)C)c1ccc2c(c1)OCO2 (stereo not drawn)	2.94µM*	?	?	8.91µM*	-7.0%[46.1 µM]	45.0
CCOC(=O)c1ccccc1NC(=O)C1CCN(c2ncnc3sc(C)c(C)c23)CC1	-14.1%	?	10.4µM*	2.0%[46.1 µM]	-14.4%	.
Clc1ccc(-c2nnc(Sc3nc4ccccc4o3)c3ccccc23)cc1	7.7%	-27.8%	36.7%	?	?	-81.7*
CCCC(=Nc1ccccc1OC)C1=C(O)CC(c2ccccc2)CC1=O (stereo not drawn)	?	10.6%	-15.1%	?	6.2%	-38.8
CC(=O)Nc1cccc(NC(=O)CSc2ccc(-c3ccccn3)nn2)c1	?	?	?	-23.1%	?	?
CCOC(=O)C1(Cc2cccc(OC)c2)CCN(Cc2cccc(OC)c2O)CC1	13.1µM*	?	?	?	?	-73.0*
CCOc1ccc(/C=C/C2=CC(C)(C)NC(=S)N2)cc1	359.0%	?	?	11.7%[46.1 µM]	-10.9%	-93.8*
